aSyn UTR act – Activators via SNCA 5'UTR binding, MLPCN. alpha-synuclein 5'UTR reporter, activators screen. 7.1% of 300,000 active. activity score, % (tested at 7.5 µM), hits read low. AID 1814; in the data active means activity score below about -60%
A number is an active result. The list is a sample of the results.

For CCOC(=O)c1oc2ccc(/C=N/O)c(Cl)c2c1C the results were aSyn UTR act -140.4.
Screening c1ccc(-c2nccc(-c3ccc4c(c3)OCO4)n2)cc1 returned aSyn UTR act -105.2.
For COc1ccc(C(=O)/C(=C/c2cccs2)c2nc3ccccc3o2)cc1 the results were aSyn UTR act -135.8.
O=C(O)CSCC(=O)Nc1ccc(C2CCCCC2)cc1 was read as aSyn UTR act inactive.
Screening Cc1nn(-c2ccccc2Cl)c(Cl)c1/C=N/Nc1nc2ccccc2s1 returned aSyn UTR act inactive.
`Cc1c(OCC(=O)OC(C)(C)C)ccc2c3c(c(=O)oc12)CCC3` gave aSyn UTR act -61.6.
COC(=O)c1ccc(CSc2nc3ccccc3s2)o1 was read as aSyn UTR act -83.2.
For O=c1[nH]c(-c2ccccn2)nc2ccccc12 the results were aSyn UTR act -96.3.
Screening C=CCn1c(N)c(C(=O)Nc2ccc(C)cc2)sc1=S returned aSyn UTR act -149.
For CCOc1ccc(NC(=O)c2ccccc2CO)cc1 the results were aSyn UTR act -86.
`O=C(COc1ccc2c(c1)OCO2)Nc1ccccc1C(F)(F)F` gave aSyn UTR act -114.2.
O=C(CNCc1ccccc1Cl)Nc1ccc2c(c1)OCCO2 was read as aSyn UTR act -116.6.
`Cc1cc(N2CCOCC2)nc2cc(O)ccc12` gave aSyn UTR act -136.
Cc1ccc(OCc2cc(C(=O)N3CC4C[C@@H]5CC3C[C@H](C4)C5)no2)cc1C was read as aSyn UTR act -110.8.
Screening CC(=O)c1cccc(NC(=O)c2ccc(Br)o2)c1 returned aSyn UTR act -71.
O=[N+]([O-])c1cccc(-c2csc(Nc3ccccc3)n2)c1 was read as aSyn UTR act -299.0.
Screening CN(C)CCSc1nnc(-c2ccccc2)o1 returned aSyn UTR act -71.
`c1ccc2nc(-c3ccncc3)ccc2c1` gave aSyn UTR act -96.2.
Cc1cc(C(=O)CN2CCC(C)CC2)c(C)n1-c1ccc(F)cc1 was read as aSyn UTR act -97.
`O=C(Nc1ccc(F)cc1)Nc1ccc(N2CCOCC2)c2nonc12` gave aSyn UTR act -145.
For Cc1ccc(/C=N/NC(=O)c2nnn(-c3nonc3N)c2-c2cccs2)cc1 the results were aSyn UTR act inactive.
Screening C=CCn1c(O)c(N=NC(=S)Nc2ccc(OC)cc2)c2ccccc21 returned aSyn UTR act inactive.
Screening Cc1ccc2[nH]c(-c3cccc(F)c3)cc(=O)c2c1 returned aSyn UTR act inactive.
CN(CCCC(=O)O)c1ccc(N=Nc2ccc([N+](=O)[O-])cc2)cc1 was read as aSyn UTR act -65.
Cc1cc(C)nc(NC(=O)CSc2nc3ccccc3s2)n1 was read as aSyn UTR act -203.
Screening C=CCOC(=O)c1sc(NC(=O)c2ccco2)nc1C returned aSyn UTR act -167.4.
`O=C(N=C1SCC(=O)N1c1ccccc1Cl)c1ccccc1` gave aSyn UTR act -210.
O=C(Nc1ccc2c(c1)OCCO2)N1CCN(c2ccc(F)cc2)CC1 was read as aSyn UTR act -88.
For COc1ccc(N=c2cc(-c3ccc(O)cc3)oc3ccccc23)cc1 the results were aSyn UTR act -62.5.
`Cc1csc(NC(=O)c2ccc[nH]c2=O)n1` gave aSyn UTR act -84.8.
COC(=O)c1ccc(NC(=O)c2cccc(C)c2)cc1 was read as aSyn UTR act -65.
`O=C(Nc1nnc(C2CCCCC2)s1)c1cccs1` gave aSyn UTR act -163.
For Clc1ccsc1-c1ccnc(-n2cccc2)n1 the results were aSyn UTR act -62.2.
For O=C(/C=C/c1c(F)cccc1Cl)Nc1nc2ccccc2[nH]1 the results were aSyn UTR act -313.8.
`CCNC(=O)C(=O)Nc1ccc(OC)c(Cl)c1` gave aSyn UTR act -83.
Cc1ccc2nc(NC(=O)COC(=O)c3ccco3)sc2c1 was read as aSyn UTR act -96.9.
O=C(Nc1ccc2ncccc2c1)c1cc(Cl)ccc1Cl was read as aSyn UTR act -80.
For CC1CC(=O)c2c(cc3c(-c4c(O)cc(O)c5c(O)c6c(cc45)OC(C)CC6=O)c(O)cc(O)c3c2O)O1 (stereo not given) the results were aSyn UTR act inactive.
`O=C(O)c1ccc(N/N=C/c2ccc(F)c(F)c2)cc1` gave aSyn UTR act -73.
For C[n+]1c2n(c3ccccc31)N=C(c1cc(C(C)(C)C)c(O)c(C(C)(C)C)c1)CS2 the results were aSyn UTR act inactive.
`O=C(NC1CC1)C1CCN(c2nc3ccccc3s2)CC1` gave aSyn UTR act -86.
`O=C(Nc1cc2c(cc1Br)OCCO2)c1cccs1` gave aSyn UTR act -141.9.
Screening S=C(c1ccc(-c2ccccc2)cc1)N1CCOCC1 returned aSyn UTR act inactive.
Screening O=C(Nc1nccs1)c1ccc(COc2c(F)c(F)cc(F)c2F)cc1 returned aSyn UTR act -107.
For CS(=O)c1ccccc1-c1nc(-c2ccc(Cl)cc2)no1 (stereo not given) the results were aSyn UTR act -143.1.
Screening CCC(=O)Nc1ccc(NC(=S)NC(=O)/C=C/c2ccccc2)cc1 returned aSyn UTR act -62.
`O=C1CC(/C=C/c2ccncc2)=Nc2ccccc2N1` gave aSyn UTR act -65.3.
Screening CC(C)(C)c1cc(C(=O)NCc2cc(F)cc3c2OCOC3)n(Cc2ccccc2)n1 returned aSyn UTR act -109.
Screening COc1ccc2c(c1OC)c(=O)n1c3ccc(OC(C)C(=O)NCCN4CCOCC4)cc3c3ccnc2c31 (stereo not given) returned aSyn UTR act -65.
For c1ccc2c(c1)CCN(c1nc3cc4c(cc3s1)OCCO4)C2 the results were aSyn UTR act inactive.
Screening COc1ccccc1-c1nc(-c2ccc(Br)cc2)no1 returned aSyn UTR act -304.5.
`CC(C)(C)c1ccc(-c2nc(C#N)c(NCc3ccncc3)o2)cc1` gave aSyn UTR act -106.6.
O=[N+]([O-])c1cccc(-c2csc(N/N=C/c3cccc(O)c3)n2)c1 was read as aSyn UTR act -216.
CCOc1ccc(NC(=O)Nc2ccon2)cc1 was read as aSyn UTR act -116.5.
COc1ccc2nc(NC(=O)CSc3ccccc3)sc2c1 was read as aSyn UTR act -128.2.
Cc1nc2ccc(NC(=O)c3cncc(Br)c3)cc2s1 was read as aSyn UTR act -87.
`COc1ccccc1NC(=O)Nc1ccc2c(c1)nnn2C` gave aSyn UTR act -96.4.
CCOC(=O)c1sc(NC(=O)c2cc3ccccc3o2)nc1C was read as aSyn UTR act -113.5.
`CC(=O)Nc1ccc(NC(=O)CN(c2cccc([N+](=O)[O-])c2)S(C)(=O)=O)cc1` gave aSyn UTR act inactive.
Cc1noc(N)c1C(=O)Nc1ccc(C(C)(C)C)cc1 was read as aSyn UTR act -106.2.
For Cc1ccc(-n2c(C)csc2=N)cc1 the results were aSyn UTR act -174.7.
Screening COc1nc(C)ccc1-c1noc(-c2ccco2)n1 returned aSyn UTR act -124.
`CCOC(=O)c1sc(=NC(=O)c2ccc(C)cc2)n(C)c1C` gave aSyn UTR act -196.
Cc1c(OCC(=O)NCc2cccnc2)ccc2c3c(c(=O)oc12)CCC3 was read as aSyn UTR act -71.4.
`CCOCC(=O)Nc1ccc2c(c1)OCCO2` gave aSyn UTR act -66.2.
